The record followed here is PubChem BioAssay (NCI).

Experiment in all cases: NCI-60 one-dose screen, 48 h (100 = growth as untreated, 0 = no growth, -100 = all killed)
What all share (conditions): 10 µM unless noted

In assay [1] the test system is NCI-H23 lung.
Assay [2] has as its system NCI-H226 lung.
The test system of assay [3] is NCI-H322M lung.
The test system of assay [4] is HOP-62 NSCLC.
For assay [5], the system named is NCI-H460 lung.
Assay [6] deals with HOP-92 NSCLC.
Assay [7] deals with NCI-H522 lung.
In assay [8] the test system is A549/ATCC NSCLC.
For assay [9], the system named is 786-0 renal.
Assay [10] concerns COLO 205 colon.

The panel holds about 83,000 compounds, 20% with a hit somewhere; the sample as a whole holds those more often.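 Activity criterion: percent growth below 10, measured after cells in 96-well plates were exposed to a single compound concentration for 48 hours.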 Values without a mark were called inactive. Activity calls are given as the source filed them.

For `COc1cc(/C=C\c2cc(OC)c(OC)c(OC)c2)cc(N/C=C\C(=O)c2c[nH]c3ccccc23)c1OC`, the growth in [1] was 60.5%; in assay [2], 65.5%; in assay [3], 80.4%; in [4] it was 83%; in assay [5], 82.6%; in assay [6] it was 48.4%. Moreover, the growth in [7] is -76.9% (active); in [8], 84.3%; in assay [9] it was -5.56% (active); in [10], -77.2% (active).

As for `COc1cc2c(cc1OCCCCn1c(-c3cc(=O)c4ccccc4o3)nc3ccccc31)N=C[C@@H]1CCCN1C2=O`, the growth was 101% in assay [1]; 101% in [2]; 108% in assay [3]; 105% in assay [4]; 112% in [5]; 66.5% in [6]. Besides, the growth in [7] is 66.7%; in assay [8], 90.5%; in assay [9], 108%; in assay [10], 104%.

In the case of `O=C1Nc2ccc(Br)cc2C1=N/C=c1\[nH]c(=O)/c(=C/c2ccc(Cl)cc2)s1`, the growth in [1] was 97.8%; in assay [2], 98.3%; in assay [3], 93.2%; in [4], 84.1%; in [5], 101%; in assay [6], 83.2%. The growth is 89.3% in [7], 85.3% in assay [8], 90.6% in assay [9] and 102% in [10].

Consider `O=C(CCCn1c2c(sc3ccccc32)c(=O)n2nnc(-c3ccccc3)c12)NCCc1cnc[nH]1`, for which the growth is 23.4% in [1]; 98.5% in [2]; -34.1% (active) in [3]; -7.01% (active) in [4]; -93.2% (active) in [5]; -75.7% (active) in [6]. For the same compound, the growth in [7] was -95.8% (active); in assay [8], -75.3% (active); in [9], -85.2% (active); in assay [10], -3.8% (active).

Turning to `CCn1c(=O)c2c(=O)c3c4c(oc3oc2c2ccccc21)C(=O)c1ccccc1C4=O`, the growth is 66.8% in assay [1]; 99.4% in assay [2]; 97.7% in assay [3]; 80.3% in assay [4]; 83.7% in assay [5]; 50.8% in assay [6]. Besides, the growth in assay [7] was 65.5%; in [8] it was 82.4%; in assay [9], 105%; in assay [10] it was 110%.

In the case of `Nc1c(C(=O)Nc2cccc(C(F)(F)F)c2)sc2nc3c(cc12)CCCCC3`, the growth in [1] was 3.46% (active); in assay [2] it was 11.3%; in [3] it was -5.26% (active); in assay [4] it was 3.07% (active); in assay [5] it was 10.3%; in [6], 17.5%. The growth is 20% in assay [7], -18.4% (active) in assay [8], -62.8% (active) in [9] and 65.1% in assay [10].

Consider `O=C(CCl)NCCNc1nccc(Nc2ccc(S(=O)(=O)Nc3ccccn3)cc2)n1`, for which the growth in assay [1] was 22.6%; in assay [2] it was 48%; in assay [3] it was 56.5%; in assay [4], 26%; in assay [5] it was 2.9% (active); in assay [6] it was 31.2%. The growth was -63.9% (active) in assay [7], 56.8% in assay [8], -34.5% (active) in assay [9] and 61.1% in [10].

Consider `O=C1CCC(=O)N1Cc1ccccc1`, for which the growth in assay [1] is 86.7%; in assay [2] it was 89.5%; in [3], 98.2%; in assay [4], 107%; in assay [5] it was 106%; in [6], 89.9%. The growth is 102% in [7], 102% in assay [8], 104% in assay [9] and 111% in assay [10].

As for `CN=S(=O)(NC(=O)c1ccc(Cl)cc1Cl)c1ccc(Br)s1` (stereo not given), the growth in assay [1] is 104%; in [2] it was 93.8%; in [3], 113%; in assay [4] it was 105%; in assay [5] it was 98.6%; in [6], 65.9%. Further, the growth was 102% in [7], 89.5% in [8], 105% in assay [9] and 121% in [10].

Turning to `COc1cc(NC(=O)CSc2nc3ccc(C)cc3c(=O)n2-c2ccccc2)cc(OC)c1OC`, the growth in assay [1] is 84.1%; in [2], 82.6%; in assay [3] it was 101%; in [4], 91.2%; in [5] it was 101%; in assay [6], 49.5%. The growth was 68.7% in assay [7], 83.9% in assay [8], 89.4% in [9] and 111% in assay [10].

Consider `COc1ncc(-c2ccc3ncnc(Nc4cccc(Cl)c4)c3c2)cc1NS(=O)(=O)CCN1CCOCC1`, for which the growth in assay [1] is 21.4%; in assay [2], 22.3%; in [3], -17.1% (active); in [4] it was 17.5%; in [5] it was 10.3%; in [6] it was -26.3% (active). In addition, the growth in assay [7] was 14%; in assay [8], -4.57% (active); in assay [9], 10.5%; in [10] it was -6.87% (active).

Consider `Nc1c(C(=O)Nc2cccc(C(F)(F)F)c2)sc2nc3c(cc12)CCCCCC3`, for which the growth in assay [1] is 8.82% (active); in [2], 5.69% (active); in [3], 10.6%; in [4], -1.22% (active); in [5], 4.27% (active); in [6] it was -14.2% (active). The growth in assay [7] is 36.2%; in assay [8], -45.2% (active); in [9] it was -71.7% (active); in assay [10], 48.5%.

On to `COC(=O)C(CC(=O)c1ccc(-c2ccccc2)cc1)c1ccccc1` (stereo not given), for which the growth in assay [1] was 76.6%; in assay [2], 63.3%; in assay [3] it was 96.8%; in assay [4], 75.1%; in assay [5] it was 90%; in assay [6], 68.3%. The growth is -0.151% (active) in assay [7], 76.6% in [8], 28.7% in [9] and 36.7% in assay [10].

As to `Cc1ccc2c(c1)C(C)Cc1c(N(C)C)ncnc1N2C` (stereo not given), the growth in assay [1] is 50.5%; in assay [2] it was 81.8%; in [3] it was 81.2%; in [4], 36.4%; in [5], 15.5%; in [6] it was 52.4%. Also, the growth in assay [7] was 4.76% (active); in assay [8], 49.3%; in assay [9], 34.8%; in assay [10], 32.4%.
